Reference: PubChem BioAssay
Values joined by “and” are separate entries in the source; they are usually repeats but may differ in a detail not shown here. Identical values can stand only once. Active and inactive are the calls of the source. Unless noted, the rule behind the calls is not given here.

What was measured:
[1] = P. berghei load reduction in hepatocytes – cell-based, HepG2, luciferase luminescence, HepG2 viability, primary screen (AID 624349; in the data active = parasite load remaining mostly below about 12%, no sharp cut-off; inactive = mostly above about 10%;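 note: 100% = mean of DMSO negative control wells on the same plate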); settings: P. berghei liver stage in HepG2, luciferase luminescence, concentration not given here; parasite load remaining: stronger effect = lower value; viability: measured here: HepG2 viability without parasites
[2] = signal quenchers or enhancers, Cy5 substrate/SSB – biochemical, NIH Clinical Collection, E. coli SSB, artefact control for HCV NS3 helicase inhibitor project (AID 743268); settings: Cy5-oligo bound E. coli SSB, fluorescence interference
[3] = tested on: Hepatitis C virus NS3 helicase; assay: blockers of NS3h binding to DNA – biochemical, fluorescence polarization, NIH Clinical Collection, primary screen (AID 743270); settings: NS3 helicase binding to Cy5-dT15 DNA, stronger effect = higher value, concentration not given here
[4] = biological target: Single-stranded DNA-binding protein (Escherichia coli (strain K12)) (UniProt P0AGE0); assay: SSB-ssDNA binding inhibitors – biochemical, fluorescence polarization, NIH Clinical Collection, counter-screen for HCV NS3 helicase inhibitor project (AID 743271; in the data active = inhibition above about 28%); settings: E. coli SSB-DNA binding, stronger effect = higher value, concentration not given here
[5] = compounds distorting NS3 helicase fluorescence signal – biochemical, NIH Clinical Collection, artefact control for HCV NS3 helicase inhibitor project (AID 743272); settings: fluorescence interference counterscreen, HCV NS3 helicase assay; stronger effect = lower value;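 note: HCV NS3 helicase with a Cy5 labelled single stranded DNA probe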
[6] = Wnt pathway potentiators raising nuclear beta-catenin – imaging, WNT3A-conditioned medium, mouse C2C12, NPC library, primary screen (AID 1117326; in the data active = nuclear beta-catenin stimulation mostly above about 4.2%, no sharp cut-off; inactive = mostly below about 10%); settings: stronger effect = higher value
[7] = stimulators of insulin release from INS-1E, primary screen, cell-based, 5 mM glucose, NPC library (AID 1117329;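 active = compound raises insulin release from rat beta cells at 5 mM glucose, no numeric limit stated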); settings: rat INS-1E insulin secretion, at 10 µM, stronger effect = higher value
[8] = growth inhibition of GSK3B-pretreated HCT116 cells – cell-based, CellTiter-Glo, 0.2 to 20 µM (AID 1117336;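 active = compounds lowering colon cancer cell viability after pretreatment blocking the GSK3B kinase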); settings: HCT116 viability after GSK3B inhibitor, at 20 µM, stronger effect = higher value
[9] = inhibition of endothelial tube formation, primary screen, imaging, VEGF stimulated, CD31 staining, tube area, NPC library (AID 1117340;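 active = compound that reduces growth-factor-driven endothelial tube area in a mixed cell culture, no cutoff stated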); settings: VEGF-stimulated ADSC/ECFC co-culture, at 10 µM, stronger effect = higher value
[10] = GLP1 release stimulators, primary, NCI-H716, NPC library (AID 1117341;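 active = compound raises GLP1 secretion from the human gut endocrine cells, with no numeric limit stated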); settings: NCI-H716 cells, at 10 µM, stronger effect = higher value
[11] = HCT116 colon cancer cell growth inhibition, primary screen, CellTiter-Glo luminescence, NPC library (AID 1117342;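 active = compounds that lower survival of HCT116 colon cancer cells in the luminescence readout, no numeric limit stated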); settings: at 20 µM (top of the series)
[12] = reduced SW480 viability measured with CellTiter-Glo, NPC library, primary (AID 1117343;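 active = compounds that lower viability of the colon cancer cells in the luminescence readout, with no numeric limit stated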); settings: CellTiter-Glo luminescence; at 20 µM (top of the series)
[13] = NPC library primary testing for decreased DLD-1 cell viability via CellTiter-Glo (AID 1117346;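 active = compounds that lower survival of DLD-1 colon cancer cells in the luminescence readout, no cutoff given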); settings: DLD-1 viability, CellTiter-Glo luminescence; at 20 µM (top of the series)
[14] = biological target: 6-phosphogluconate dehydrogenase, decarboxylating (Homo sapiens) (UniProt P52209); assay: inhibition of human phosphogluconate dehydrogenase – biochemical, recombinant enzyme, NADPH absorbance, primary screen (AID 1159550;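 active = at least 20% inhibition of 6-phosphogluconate dehydrogenase activity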); settings: recombinant 6PGD, NADPH absorbance 341 nm; at 10 µM; stronger effect = higher value
Sequence of 6-phosphogluconate dehydrogenase, decarboxylating (Homo sapiens) (P52209 whole entry, looked up): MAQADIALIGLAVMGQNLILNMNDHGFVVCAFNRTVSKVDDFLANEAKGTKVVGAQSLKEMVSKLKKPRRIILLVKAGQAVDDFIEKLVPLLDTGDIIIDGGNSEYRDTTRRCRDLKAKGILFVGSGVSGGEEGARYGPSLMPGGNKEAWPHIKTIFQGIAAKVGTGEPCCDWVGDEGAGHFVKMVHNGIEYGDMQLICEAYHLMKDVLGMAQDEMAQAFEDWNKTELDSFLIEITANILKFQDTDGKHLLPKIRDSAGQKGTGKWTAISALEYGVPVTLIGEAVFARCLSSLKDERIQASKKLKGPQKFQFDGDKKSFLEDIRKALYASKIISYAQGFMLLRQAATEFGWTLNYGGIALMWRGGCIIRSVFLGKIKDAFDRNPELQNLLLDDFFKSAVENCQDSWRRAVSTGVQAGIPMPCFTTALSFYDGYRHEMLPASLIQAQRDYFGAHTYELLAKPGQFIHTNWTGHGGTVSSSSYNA

[15] = viability loss with induced miR-34 in A549 – imaging, A549 dox-inducible miR-34, nuclei and caspase counts, primary screen (AID 1347080;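 active = compounds whose cell count with miR-34 switched on is under 0.7 times the count with it off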); settings: A549 miR-34 inducible, Hoechst nuclei count, 48 h
[16] = MELAS cybrid and Rieske KO viability enhancers – cell-based, MELAS cybrids, Rieske KO mouse fibroblasts, CellTiter-Glo, primary screen (AID 1508586;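 active = mean z-score across replicates of 1.96 or higher in either the MELAS or the Rieske mutant cell line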;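 note: z relative to plate mean and SD of compound and empty wells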); settings: low glucose
[17] = biological target: NAD(+) hydrolase SARM1 (Homo sapiens) (UniProt Q6SZW1); assay: blocking NAD cleavage by SARM1 SAM-TIR – cell lysate, NAD-Glo luminescence (AID 1508614;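 active = compound whose remaining NAD level is above about 45 nM, limit read from the data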;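 note: higher remaining NAD means stronger inhibition of SARM1 NADase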); settings: SAM-TIR HEK293T lysate NADase, at 1 µM, stronger effect = higher value
Sequence of NAD(+) hydrolase SARM1 (Homo sapiens) (Q6SZW1 whole entry, looked up, the tested form may be a part): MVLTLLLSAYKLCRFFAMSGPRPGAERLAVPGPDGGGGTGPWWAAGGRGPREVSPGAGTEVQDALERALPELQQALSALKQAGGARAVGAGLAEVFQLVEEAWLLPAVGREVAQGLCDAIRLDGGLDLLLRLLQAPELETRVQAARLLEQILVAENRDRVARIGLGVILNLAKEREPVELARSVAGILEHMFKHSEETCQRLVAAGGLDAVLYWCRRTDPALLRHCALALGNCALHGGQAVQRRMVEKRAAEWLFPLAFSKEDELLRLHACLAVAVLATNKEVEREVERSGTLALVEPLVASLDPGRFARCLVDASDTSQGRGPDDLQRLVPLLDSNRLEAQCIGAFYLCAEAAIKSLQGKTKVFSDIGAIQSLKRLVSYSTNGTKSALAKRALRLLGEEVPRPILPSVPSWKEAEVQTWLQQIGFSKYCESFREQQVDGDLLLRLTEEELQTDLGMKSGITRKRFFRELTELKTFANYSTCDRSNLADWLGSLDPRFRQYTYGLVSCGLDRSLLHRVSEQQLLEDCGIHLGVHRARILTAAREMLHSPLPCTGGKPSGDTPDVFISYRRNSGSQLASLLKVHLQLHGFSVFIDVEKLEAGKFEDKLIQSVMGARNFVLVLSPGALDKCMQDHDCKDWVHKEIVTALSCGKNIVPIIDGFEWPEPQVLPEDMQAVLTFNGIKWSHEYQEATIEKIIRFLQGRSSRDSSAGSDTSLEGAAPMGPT

[18] = biological target: Mitogen-activated protein kinase 7 (Homo sapiens) (UniProt Q13164); assay: Gal4-ERK5 driven luciferase induction – cell-based, HTS, primary screen (AID 1508626;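 active = luciferase signal above three times the same-plate solvent-only control wells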;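 note: luciferase driven by Gal4-ERK5 fusion binding five Gal4 sites before minimal TATA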); settings: HeLa Gal4-ERK5 transactivation, 18 h, at 5 µM, stronger effect = higher value
Sequence of Mitogen-activated protein kinase 7 (Homo sapiens) (Q13164 whole entry, looked up, the tested form may be a part): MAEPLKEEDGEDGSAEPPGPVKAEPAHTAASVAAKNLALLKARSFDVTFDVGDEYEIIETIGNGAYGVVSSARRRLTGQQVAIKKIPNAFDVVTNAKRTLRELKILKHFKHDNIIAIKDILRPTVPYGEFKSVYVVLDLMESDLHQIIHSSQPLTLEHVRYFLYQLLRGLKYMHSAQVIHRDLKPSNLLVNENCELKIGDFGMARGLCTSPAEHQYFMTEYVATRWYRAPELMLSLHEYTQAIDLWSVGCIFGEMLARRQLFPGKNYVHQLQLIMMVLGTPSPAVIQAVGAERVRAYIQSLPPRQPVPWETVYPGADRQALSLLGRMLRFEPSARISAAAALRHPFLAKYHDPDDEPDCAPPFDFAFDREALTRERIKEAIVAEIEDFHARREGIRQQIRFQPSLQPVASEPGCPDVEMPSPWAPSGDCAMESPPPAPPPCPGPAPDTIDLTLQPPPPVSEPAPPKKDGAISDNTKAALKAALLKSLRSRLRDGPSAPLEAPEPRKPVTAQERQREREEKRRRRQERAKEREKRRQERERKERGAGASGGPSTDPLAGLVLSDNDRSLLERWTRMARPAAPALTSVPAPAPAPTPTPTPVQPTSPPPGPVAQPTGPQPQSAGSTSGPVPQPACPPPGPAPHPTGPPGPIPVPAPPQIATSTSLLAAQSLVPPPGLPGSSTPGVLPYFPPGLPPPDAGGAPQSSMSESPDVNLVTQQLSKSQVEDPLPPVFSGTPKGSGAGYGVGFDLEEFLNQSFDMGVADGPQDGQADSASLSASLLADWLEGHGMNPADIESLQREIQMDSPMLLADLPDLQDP

[19] = tested on: F380Y; assay: BK channel mutant inhibitors and activators – cell-based, U2OS BacMam, thallium flux, beta subunits, selectivity assay, profiling panel (AID 1259406;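 active = thallium flux through the channel raised or lowered by more than 3 SD from vehicle-only wells, actives on both sides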;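 note: initial slope of Thallos dye fluorescence rise after thallium is added; log ratio against the mean of 0.3% DMSO vehicle wells on the same plate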); settings: U2OS BacMam BK variants, at 30 µM
[20] = EMT-state selective cytotoxicity in co-culture – imaging, PC-3E GFP, TEM4-18 mCherry, primary screen (AID 1345086;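 active = compounds killing one labelled cell type while sparing the other, by normalised counts and ratio limits, not self-fluorescent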;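 note: cells exposed to compound for 72 h before imaging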;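 for red/green cell ratio (normalised): normalised mesenchymal count divided by normalised epithelial count so high means epithelial killing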); settings: PC-3E GFP / TEM4-18 mCherry co-culture, imaging cell counts, at 1 µM
[21] = stronger effect = lower value, cell number ratio, induced over uninduced
[22] = measured here: relative caspase fold change +Dox/-Dox
[23] = measured here: total cells with miR-34 induction, stronger effect = lower value
[24] = measured here: total cells without miR-34 induction
[25] = MELAS cybrid survival, CellTiter-Glo 48 h, stronger effect = higher value
[26] = Rieske KO mouse fibroblast survival, CellTiter-Glo 72 h

Compound: CC(=O)O[C@]1(C(C)=O)CC[C@H]2[C@@H]3C=C(C)C4=CC(=O)CC[C@]4(C)[C@H]3CC[C@@]21C
- parasite load remaining [1]: 111% (inactive) and 60.7% (inactive) and 27.2% (inactive)
- viability [1]: 93.3% and 69.6% and 81%
- fluorescence ratio [2]: 1.01 (inactive)
- inhibition [3]: 3.56% (inactive)
- inhibition [4]: 3.75% (inactive)
- fluorescence ratio [5]: 0.98 (inactive)
- nuclear beta-catenin stimulation ([6]; at 10 µM): 2.7% (inactive)
- nuclear beta-catenin stimulation ([6]; stimulation, at 2 µM): 1.9%
- insulin secretion stimulation [7]: 0.1% (inactive)
- viability decrease [8]: -86.9% (inactive)
- tube area decrease [9]: -10.2% (inactive)
- GLP1 secretion stimulation [10]: 0% (inactive)
- inhibition of viability [11]: 46.5% (inactive)
- viability decrease (inhibition) [12]: 59.6% (active)
- viability decrease (inhibition) [13]: 22.4% (inactive)
- inhibition [14]: -2.23% (inactive)
- fold change [15, 21]: 0.793 (inactive) and 0.839 (inactive)
- fold change [15, 22]: 1.65 and 1.15
- cell count [15, 23]: 7300 and 6980
- cell count [15, 24]: 9200 and 8320
- z-score [16, 25]: -0.444 (inactive) and 0.0969 (inactive)
- z-score [16, 26]: -0.239 and -0.33
- remaining NAD [17]: 10 nM (inactive)
- luciferase signal [18]: 52 AU (inactive)
- log fold change Tl+ flux [19]: 0.00819 (inactive)

Compound: CCOC(=O)N1CCC(=C2c3ccc(Cl)cc3CCc3cccnc32)CC1
- parasite load remaining [1]: 39.1% (inactive) and 10.2% (inactive) and 5.21% (inactive)
- viability [1]: 101% and 59.1% and 70%
- fluorescence ratio [2]: 0.91 (inactive)
- inhibition [3]: -3.56% (inactive)
- inhibition [4]: 6.83% (inactive)
- fluorescence ratio [5]: 0.9 (inactive)
- nuclear beta-catenin stimulation ([6]; at 10 µM): 1.8% (inactive)
- nuclear beta-catenin stimulation ([6]; stimulation, at 2 µM): 1%
- insulin secretion stimulation [7]: 6.9% (inactive)
- viability decrease [8]: 94.1% (active)
- tube area decrease [9]: 39.2% (inactive)
- GLP1 secretion stimulation [10]: 14.3% (inactive)
- inhibition of viability [11]: 98.8% (active)
- viability decrease (inhibition) [12]: 94% (active)
- viability decrease (inhibition) [13]: 97.2% (active)
- inhibition [14]: 4.3% (inactive)
- red/green cell ratio (normalised) ([20]; actives lie on both sides, counts scaled to control wells, 1 = unselective): 1.35 (inactive)
- normalised cell number ([20]; measured here: epithelial PC-3E GFP cell survival): 0.99
- normalised cell number ([20]; measured here: mesenchymal TEM4-18 mCherry cell survival): 1.34
- z-score [16, 25]: -0.418 (inactive) and -1.77 (inactive) and -2.01 (inactive)
- z-score [16, 26]: 0.823 and 1.1 and 0.356
- remaining NAD [17]: 10 nM (inactive)
- luciferase signal [18]: 48 AU (inactive)

Compound: CC(=O)OCC(=O)[C@@]12OC(C)(C)O[C@@H]1C[C@H]1[C@@H]3C[C@H](F)C4=CC(=O)C=C[C@]4(C)[C@@]3(F)[C@@H](O)C[C@@]12C
- parasite load remaining [1]: 84.8% (inactive) and 108% (inactive)
- viability [1]: 105% and 96.2%
- fluorescence ratio [2]: 1.05 (inactive)
- inhibition [3]: 4.09% (inactive)
- inhibition [4]: -1.24% (inactive)
- fluorescence ratio [5]: 1.01 (inactive)
- nuclear beta-catenin stimulation ([6]; at 10 µM): 1.1% (inactive)
- nuclear beta-catenin stimulation ([6]; stimulation, at 2 µM): 2.1%
- insulin secretion stimulation [7]: 0.2% (inactive)
- viability decrease [8]: -25.9% (inactive)
- tube area decrease [9]: 30.9% (inactive)
- GLP1 secretion stimulation [10]: 0.7% (inactive)
- inhibition of viability [11]: 20.4% (inactive)
- viability decrease (inhibition) [12]: -2.3% (inactive)
- viability decrease (inhibition) [13]: -3.8% (inactive)
- inhibition [14]: -0.585% (inactive)
- fold change [15, 21]: 0.945 (inactive) and 0.813 (inactive)
- fold change [15, 22]: 2.11 and 1.02
- cell count [15, 23]: 7270 and 6260
- cell count [15, 24]: 7700 and 7690
- z-score [16, 25]: 0.454 (inactive)
- z-score [16, 26]: 1.02
- remaining NAD [17]: 10 nM (inactive)
- luciferase signal [18]: 260 AU (active)
- log fold change Tl+ flux [19]: 0.00343 (inactive)
